Records with an inconclusive call do not appear. Activity calls are given as the source filed them. Calls come from the whole dose curve; as a rule, active = well fitted inhibition curve with a large enough effect; inconclusive = small, poorly fitted or top-dose-only effect; inactive = flat fitted curve, though single readings scatter.
Columns and labels:
Assay in all cases: qHTS profiling for inhibitors of Plasmodium falciparum proliferation (AID 504749); note: nearly all actives have a fitted effect of over 60% in size
Conditions in all cases: P. falciparum in erythrocytes, SYBR Green DNA, 72 h; series mostly up to 28.7 µM
CP256 = tested on: CP256
In short: (§1)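 P. falciparum-infected erythrocytes (0.3% parasitemia, 2.5% hematocrit) incubated with compound 72 h at 37 C, 5% CO2. Parasite DNA detected by SYBR Green after lysis, overnight at room temperature; normalised to 0.29 uM artemisinin and DMSO.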

CP260 = tested on: CP260
In short: as §1

CP262 = tested on: CP262
In short: as §1

CP265 = tested on: CP265
In short: as §1

CP266 = tested on: CP266
In short: as §1

CP268 = tested on: CP268
In short: as §1

CP269 = tested on: CP269
In short: as §1

CP286 = tested on: CP286
In short: as §1

CP291 = tested on: CP291
In short: as §1

CP297 = tested on: CP297
In short: as §1

CP305 = tested on: CP305
In short: as §1

CP315 = tested on: CP315
In short: as §1

CP325 = tested on: CP325
In short: as §1

CP329 = tested on: CP329
In short: as §1

DFO2036 = tested on: DFO2036
In short: as §1

DIV14 = tested on: DIV14
In short: as §1

DIV17 = tested on: DIV17
In short: as §1

DIV30 = tested on: DIV30
In short: as §1

FAB9 = tested on: FAB9
In short: as §1

GB4 = tested on: GB4
In short: as §1

HB3 = tested on: HB3
In short: as §1

ICS = tested on: ICS
In short: as §1

JCK = tested on: JCK
In short: as §1

N140 = tested on: N140
In short: as §1

P93_24 = tested on: P93_24
In short: as §1

P94_40 = tested on: P94_40
In short: as §1

PAD = tested on: PAD
In short: as §1

PC15 = tested on: PC15
In short: as §1

PC26 = tested on: PC26
In short: as §1

PC49 = tested on: PC49
In short: as §1

SC27B = tested on: SC27B
In short: as §1

TAB109 = tested on: TAB109
In short: as §1

TAB165 = tested on: TAB165
In short: as §1

W2 = tested on: W2
In short: as §1

Measured: Potency

C[N+]1(C)C2CC[C@H]1CC(OC(=O)[C@@H](CO)c1ccccc1)C2 (some centres undefined)
inactive: CP256 | CP260 | CP262 | CP265 | CP266 | CP268 | CP269 | CP286 | CP291 | CP297 | CP305 | CP315 | CP325 | CP329 | DFO2036 | DIV14 | DIV17 | DIV30 | FAB9 | GB4 | HB3 | ICS | JCK | N140 | P93_24 | P94_40 | PAD | PC15 | PC26 | PC49 | SC27B | TAB109 | TAB165 | W2

— PubChem BioAssay (NCATS)
